CYP2C19 inhib – blockers of cytochrome P450 2C19 activity – biochemical, luminescence, ADME assay, primary screen; CYP2C19 Supersomes, luciferin-H EGE luminescence, 30 min; P33261; inhibition, % at 5 µM; AID 778, 2007; actives 21% (n = 96,000);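 active means CYP2C19 inhibition above a set limit at 5 µM in the primary screen, cut at about 50% in these data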
CYP2C9 inhib – blockers of cytochrome P450 2C9 activity – biochemical, luminescence, ADME assay, primary screen. CYP2C9 Supersomes, luciferin-H conversion. inhibition, % at 5 µM. actives 20% (n = 96,000). AID 777, 2007;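 active means blocking of liver enzyme CYP2C9 beyond about 50% at 5 µM, limit read from the data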
Target sequence (P11712 whole entry, looked up): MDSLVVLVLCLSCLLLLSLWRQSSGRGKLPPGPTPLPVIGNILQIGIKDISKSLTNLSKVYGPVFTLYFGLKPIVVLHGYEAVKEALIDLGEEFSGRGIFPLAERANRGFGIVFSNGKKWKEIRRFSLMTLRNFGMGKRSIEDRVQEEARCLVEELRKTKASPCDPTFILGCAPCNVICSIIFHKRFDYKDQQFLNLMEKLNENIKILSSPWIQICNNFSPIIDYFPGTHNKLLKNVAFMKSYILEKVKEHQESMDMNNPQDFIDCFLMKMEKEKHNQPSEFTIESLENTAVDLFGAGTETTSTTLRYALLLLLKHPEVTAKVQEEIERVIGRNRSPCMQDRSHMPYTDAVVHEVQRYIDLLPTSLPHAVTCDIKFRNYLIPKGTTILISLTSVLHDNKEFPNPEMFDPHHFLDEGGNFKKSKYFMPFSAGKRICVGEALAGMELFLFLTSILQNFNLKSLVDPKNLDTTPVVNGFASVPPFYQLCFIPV
CYP2C19 act – human CYP2C19 activators, primary screen, biochemical, luminescence; activation factor at 5 µM; recombinant CYP2C19, luciferin-H EGE luminescence; stronger effect = higher value; 0 = fully inhibited enzyme, 1 = untreated enzyme; Cytochrome P450 2C19 (Homo sapiens), P33261; 96,000 tested, under 10 active;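 active means activation factor of at least 2 at 5 µM in the primary screen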
CYP2C9 activ – human CYP2C9 activators, primary screen, biochemical, luminescence. recombinant CYP2C9, luciferin-H conversion; stronger effect = higher value; factor 1 = untreated enzyme, 0 = blocked. activation factor at 5 µM. actives 1.4% (n = 96,000). AID 1024, 2008;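 active means activation factor of 2 or more for CYP2C9 at a 5 µM dose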
Large screens that a line does not name were inactive. An excerpt weighted towards active compounds, which were near 31% of everything screened.

Cc1cc(C(=O)NCc2ccc3c(c2)OCO3)n(-c2ccccc2)n1	none
Cc1noc(C)c1S(=O)(=O)N1CCCC(C(=O)N2CCN(C3CCCCC3)CC2)C1 (stereo not drawn)	none
O=c1cc2c(nn1Cc1c(Cl)cccc1Cl)-c1ccccc1CC2	CYP2C9 inhib 50.3
CC(=O)c1c(C)[nH]c(C(=O)NCCc2cccc(C)c2)c1C	none
CCn1c(CNc2ccc(Cl)cc2)nnc1SCC(=O)NCc1ccccc1	CYP2C19 inhib 66.8, CYP2C9 inhib 55.3
Cc1ccccc1OCC(=O)NCC1CCCO1 (stereo not drawn)	none
O=C(Nc1cccnc1)C1CC(c2ccc(Cl)c(Cl)c2)=NO1 (stereo not drawn)	CYP2C19 inhib 93.5, CYP2C9 inhib 56.5
Cc1ccc2c(CC(=O)NCc3ccc4c(c3)OCO4)coc2c1	CYP2C19 inhib 52, CYP2C9 inhib 79
COCCNC(=O)CN1CCN(C(c2ccccc2)c2ccccc2)CC1	none
COC(=O)C1CCN(c2cc(=O)n(-c3ccc(OC)cc3)c(=O)[nH]2)CC1	none
COc1cccc(C2CC(c3ccc(F)cc3)Nc3nc(N)nn32)c1 (stereo not drawn)	none
Cc1cc(NC(=O)CSc2nc(CC(C)(C)C)nc3c2c(=O)n(C)c(=O)n3C)no1	CYP2C9 inhib 63
Oc1ccc(C2Nc3cccc4cccc(c34)N2)c(O)c1	CYP2C19 inhib 66 (no result: CYP2C9 inhib, CYP2C9 activ)
Cc1nc2ccc(NC(=O)c3ccc(Cl)c(NC(=O)c4cccs4)c3)cc2s1	CYP2C9 inhib 54
CCCCN=C(Nc1ccc(Cl)cc1)c1cccnc1	CYP2C19 inhib 67.0
CC(OC(=O)Cc1coc2cc3c(cc12)CCC3)C(=O)NCc1ccc2c(c1)OCO2 (stereo not drawn)	none
Cc1cc(C)nc(Nc2nc(=O)c3ccccc3s2)n1	none
O=C(Cn1[nH]c(=O)c2ccccc2c1=O)OCC(=O)N1CCCc2ccccc21	CYP2C19 inhib 51
Cc1ccc2cc(CN(C(=O)C3CCCO3)C3CCCCC3)c(=O)[nH]c2c1 (stereo not drawn)	none
CCOC(=O)N1CCC(NC(=O)CCc2c(C)nc3c(c(C)nn3C(C)(C)C)c2C)CC1	CYP2C19 inhib 63.6, CYP2C9 inhib 82.5
Cc1nc2ccc(NC(=O)c3ccc(Cl)s3)cc2s1	none
CN1CCN(S(=O)(=O)c2ccc3c4c(cccc24)C(=O)N3)CC1	CYP2C19 inhib 55.1
CCCCCCNS(=O)(=O)c1ccc(OC)c(OC)c1	CYP2C19 inhib 85.4, CYP2C9 activ 2.3
O=C(NCc1ccccn1)C1CC(c2ccc(F)cc2)=NO1 (stereo not drawn)	none
O=C(c1cccs1)N(CC1CCCO1)c1nc(-c2ccccc2)cs1 (stereo not drawn)	CYP2C19 inhib 95, CYP2C9 inhib 89
N/C(Cn1nnc(-c2ccccc2)n1)=N\O	none
CC(=O)OC12CC3CC(C1)C(=NO)C(C3)C2	none
Cc1ccc(C(=O)Nc2c(C(=O)NCc3ccco3)cnn2-c2ccccc2)cc1	CYP2C9 inhib 55.6
CCCOc1ccc(C(C)=O)cc1CC(C(N)=O)C(N)=O	none
O=C(c1ccncc1)N(Cc1ccco1)Cc1cc2ccccc2[nH]c1=O	CYP2C19 inhib 99, CYP2C9 inhib 93
N#CC1=C(N)Oc2n[nH]c(-c3ccncc3)c2C1c1ccsc1 (stereo not drawn)	CYP2C9 inhib 89
C=CCNC(=O)c1ccccc1S(=O)c1ccccc1C#N (stereo not drawn)	none
CCC(C)NC(=O)C1c2ccccc2C(=O)N1Cc1ccccc1OC (stereo not drawn)	none
O=C1N=C(N2CCC(Cc3ccccc3)CC2)S/C1=C/c1cn[nH]c1-c1ccccc1	CYP2C9 inhib 60
O=C(CN1CCSCC1)N/N=C/c1ccc(F)c(F)c1	none
O=C(COC(=O)CCc1nc2ccccc2s1)Nc1ccc(S(=O)(=O)N2CCOCC2)cc1	CYP2C9 inhib 75.0
Cc1ccc(Cc2cnc(NC(=O)CN3CCOCC3)s2)cc1Cl	none
O=C(NC1CC2CCCC(C1)N2S(=O)(=O)c1ccccc1)c1ccccc1 (stereo not drawn)	CYP2C19 inhib 62.6
Cc1noc(C)c1COC(=O)C1CC(O)CN1S(=O)(=O)c1ccc(Cl)cc1 (stereo not drawn)	CYP2C19 inhib 71
CCCCOC(=O)Nc1ccccc1C(=O)OC	none
O=C(Nc1ccc2c(c1)OCCO2)c1cc2sccc2n1Cc1ccc(F)cc1	CYP2C19 inhib 59.8, CYP2C9 inhib 77.6
O=C(NC1CCCC1)C(c1cccs1)N(CC1CCCO1)C(=O)Cc1cccs1 (stereo not drawn)	none
CCn1c(SCC(=O)c2cccs2)nnc1-c1cccs1	CYP2C19 inhib 98
O=C(COc1ncnc2sccc12)N1CCc2ccccc2C1	CYP2C19 inhib 59
COc1ccc(OC)c(NC(=O)CCN2CCN(c3ccccc3F)CC2)c1	CYP2C19 inhib 77, CYP2C9 inhib 60
CCn1c(SCC(=O)Nc2oc(-c3ccccc3)c(-c3ccccc3)c2C#N)nnc1-c1ccco1	CYP2C19 inhib 94.4, CYP2C9 inhib 96.5
C=CCOC(=O)C1=C(C)OC(N)=C(C#N)C1c1c(C)nn(-c2ccccc2)c1Cl (stereo not drawn)	CYP2C19 inhib 89, CYP2C9 inhib 82
COc1ccccc1CNC(=O)C1CC(=O)N(c2ccc(C)c(C)c2)C1 (stereo not drawn)	CYP2C19 inhib 58, CYP2C9 activ 2.5
O=C(Nc1nc(-c2cccs2)cs1)c1cccc(S(=O)(=O)N2CCCCC2)c1	CYP2C19 inhib 51, CYP2C9 inhib 84
O=C1Nc2ccc(S(=O)(=O)N3CCCCCC3)c3cccc1c23	CYP2C19 inhib 79.1
CC1=C(n2nnc3ccccc32)C(c2ccccc2)C(C#N)=C(N)O1 (stereo not drawn)	none
COc1ccc(S(=O)(=O)NC(CC(=O)NCc2ccco2)c2ccco2)cc1 (stereo not drawn)	none
O=C(Nc1sc2c(c1C(=O)O)CCC2)c1ccccc1	none
CCOC(=O)C1CCN(C(=O)Cn2cc(C(=O)C3CC3)c3ccccc32)CC1	none
CC1=NNC(=O)C1CCC(=O)N/N=C\c1ccccc1[N+](=O)[O-] (stereo not drawn)	none
CCOC(=O)c1cc(Br)c(=O)n2ccccc12	none
COc1ccc2c(c1OC)C(=O)N1N=C(c3ccc(O)cc3)CC21 (stereo not drawn)	CYP2C9 activ 2.4
COc1ccc(CC(=O)n2c(CC#N)nc3ccccc32)cc1OC	none
O=C(c1ccccc1NS(=O)(=O)c1cccs1)N1CCCC1	none
CCOC(=O)C1CCN(c2c(NCc3ccc(C(=O)NCCC(C)C)cc3)c(=O)c2=O)CC1	CYP2C9 inhib 59
Cc1ccccc1S(=O)(=O)Cc1ccc(C(=O)N2CCN(c3ncccn3)CC2)o1	CYP2C19 inhib 92, CYP2C9 inhib 84
COc1ccc(C(=O)/C(=C/c2cccs2)c2nc3ccccc3o2)cc1	CYP2C9 inhib 68.6
CCCC1=C(C(=O)OCC)C(c2ccccc2OC)NC(=O)N1 (stereo not drawn)	none
Cc1nn2c(N3CCN(C(=O)c4ccco4)CC3)cc(C(C)(C)C)nc2c1-c1ccccc1	CYP2C9 inhib 57.6
COC(=O)CSc1nnc(-c2sc3ccccc3c2Cl)o1	none
O=C(CSCc1ccccc1)NNC(=S)Nc1cccc(Cl)c1Cl	CYP2C9 inhib 86.7
CCCc1cc(=O)[nH]c(SC(CC)C(=O)Nc2ccccc2C#N)n1 (stereo not drawn)	none
COC(=O)C1=C(C)Nc2ccc(C)cc2S1	CYP2C19 inhib 62
